The subject of experiment [1] is MDA-MB-231. Nature of the experiment: cell viability relative to vehicle unstimulated control (fraction); higher = more viable cells. Particulars: pre-treatment time: 18 h then 24 h IFNg/TNF.
The subject of experiment [2] is MDA-MB-231. Nature of the experiment: kynurenine production, fold change vs DMSO IFNg/TNF control; higher = more kynurenine produced (less inhibition). Particulars: pre-treatment time: 18 h then 24 h IFNg/TNF. A digest of the protocol: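 MDA-MB-231 cells (7 × 10^4/well, 96-well plates, seeded 24 h earlier) were pre-treated 18 h with each natural product in 0.1% DMSO, then stimulated 24 h with IFNγ (1 U/ml) and TNF (6.25 ng/ml) at 37°C. Supernatant kynurenine was read at 492 nm after trichloroacetic acid and p-dimethylaminobenzaldehyde treatment, against 0–100 μM standards. Kynurenine production is the fold change over cytokine-stimulated vehicle wells on the same plate, averaged over duplicate plates in the first screening round.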

Where a name gives a salt, the structure may show the parent alone. ± gives the standard deviation of the averaged measurements.
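Throughout, for cell viability relative to vehicle unstimulated control: viability of the cells left after supernatant collection, read with Deep Blue dye added for 4 h, as absorbance at 570 nm minus 600 nm.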

Take `CC(C)c1ccc2c(c1O)CC[C@H]1C3=C(CC[C@]21C)C(=O)OC3` [Triptophenolide] (compound dose: 10 uM): the cell viability in the experiment on MDA-MB-231 [1] is 0.9594 ± 0.0068. Further, in the experiment with MDA-MB-231 [2], the kynurenine production came to 0.815 ± 0.17.
The matching figures for `C[C@@H]1CC[C@H]2[C@@H](C)C(=O)O[C@@H]3O[C@@]4(C)CC[C@@H]1[C@]32OO4` [Artemisinin] (compound dose: 10 uM): 1.06 ± 0.079 and 0.581 ± 0.11.
As to `O=C([O-])c1ccc[n+]([C@@H]2O[C@H](CO)[C@@H](O)[C@H]2O)c1` [Nicotinic acid riboside] (compound dose: 10 uM), in the experiment with MDA-MB-231 [1], the cell viability stood at 0.784 ± 0.36. Also, in the experiment on MDA-MB-231 [2], the kynurenine production was determined as 0.364 ± 0.35.
As for `C=C1[C@H](OC(C)=O)[C@@H](OC(=O)c2ccccc2)[C@@H](OC(C)=O)C(C)(C)[C@H]2O[C@](O)([C@@H](C)C2=O)[C@@]2(OC(C)=O)C[C@H](C)[C@H](OC(C)=O)[C@@H]2[C@H]1OC(C)=O` [Kansuinine A] (compound dose: 10 uM), the cell viability with MDA-MB-231 [1] worked out at 0.934 ± 0.028. Also, the kynurenine production with MDA-MB-231 [2] is 0.709 ± 0.031.
The matching figures for `C[C@@]1(C(=O)O)CC[C@]2(C)CC[C@]3(C)C4=CC(=O)c5c(cc(O)c(O)c5C=O)[C@]4(C)CC[C@@]3(C)[C@@H]2C1` [Demethylzeylasteral] (compound dose: 10 uM): 0.786 ± 0.1 and 0.294 ± 0.022.
For `COc1ccc2c(c1O)-c1c(O)c(OC)cc3c1[C@H](C2)N(C)CC3` [Corytuberine] (compound dose: 10 uM), in that order: 0.829 ± 0.025 and 0.889 ± 0.11.
For `C=C1[C@@H]2CCC3[C@@](CC[C@@H]4[C@H](C(=O)O)C[C@@H](O[C@@H]5O[C@H](CO)[C@@H](OS(=O)(=O)O)[C@H](OS(=O)(=O)O)[C@H]5OC(=O)CC(C)C)C[C@@]34C)(C2)[C@@H]1O` (some centres undefined) [Atractyloside (potassium salt)] (compound dose: 10 uM), in that order: 0.797 ± 0.18 and 0.945 ± 0.02.
As for `CC1=C[C@]23C(=O)[C@@H](C=C(CO)[C@@H](O)[C@]2(O)[C@H]1O)[C@H]1[C@@H](C[C@H]3C)C1(C)C` [Ingenol] (compound dose: 10 uM), the cell viability in the experiment with MDA-MB-231 [1] was 0.906 ± 0.051. In addition, in the experiment on MDA-MB-231 [2], the kynurenine production was 0.846 ± 0.12.
For the compound `CC1=C[C@]23C(=O)[C@@H](C=C(COC(=O)c4ccccc4)[C@@H](O)[C@]2(O)[C@H]1OC(=O)c1ccccc1)[C@H]1[C@@H](C[C@H]3C)C1(C)C` [Ingenol 3,20-dibenzoate] (compound dose: 10 uM), the cell viability in the experiment with MDA-MB-231 [1] came out at 1.05 ± 0.061. Besides, the kynurenine production in the experiment on MDA-MB-231 [2] stood at 0.6413 ± 0.0018.
The matching figures for `CC(C)(C)[C@]1(O)CC2OC(=O)CC23C(=O)OC2OC(=O)[C@H](O)C231` (some centres undefined) [Bilobalide] (compound dose: 10 uM): 1.01 ± 0.015 and 0.774 ± 0.031.
For `COc1cc([C@@H]2c3cc4c(cc3C[C@H]3COC(=O)[C@@H]32)OCO4)cc(OC)c1OC` [4-deoxypodophyllotoxin] (compound dose: 10 uM), in the experiment with MDA-MB-231 [1], the cell viability was determined as 0.814 ± 0.042. Also, the kynurenine production with MDA-MB-231 [2] stood at 0.623 ± 0.19.
In the case of `CC(=O)O[C@H]1C[C@H](O[C@H]2[C@@H](O)C[C@H](O[C@H]3[C@@H](O)C[C@H](O[C@H]4CC[C@@]5(C)[C@H](CC[C@@H]6[C@@H]5C[C@@H](O)[C@]5(C)[C@@H](C7=CC(=O)OC7)CC[C@]65O)C4)O[C@@H]3C)O[C@@H]2C)O[C@H](C)[C@H]1O[C@@H]1O[C@H](CO)[C@@H](O)[C@H](O)[C@H]1O` [Lanatoside C] (compound dose: 10 uM), the cell viability with MDA-MB-231 [1] is 0.607 ± 0.021. Also, the kynurenine production with MDA-MB-231 [2] came out at 0.149 ± 0.015.
The matching figures for `CC1=C(O)C(=O)C=C2C1=CC=C1[C@@]2(C)CC[C@@]2(C)[C@@H]3C[C@](C)(C(=O)O)CC[C@]3(C)CC[C@]12C` [Tripterin] (compound dose: 10 uM): 0.0346 ± 0.01 and 0.119 ± 0.017.
The matching figures for `CCCC(=O)O[C@@H]1[C@@H](C)[C@@]2(O)[C@@H](C=C(CO)C[C@]3(O)C(=O)C(C)=C[C@@H]23)[C@@H]2C(C)(C)[C@]12OC(=O)CCC` [Phorbol 12,13-Dibutyrate] (compound dose: 10 uM): 1.09 ± 0.072 and 0.781 ± 0.034.
For `CC1=C[C@H]2[C@@]3(O)[C@H](C)[C@@H](O)[C@]4(O)[C@H]([C@@H]3C=C(CO)C[C@]2(O)C1=O)C4(C)C` [Phorbol] (compound dose: 10 uM), in that order: 1.02 ± 0.074 and 0.894 ± 0.041.
On to `COc1cc2c3cc1Oc1cc(ccc1O)C[C@@H]1c4c(cc(OC)c(O)c4Oc4ccc(cc4)C[C@H]3N(C)CC2)CCN1C` [Curine] (compound dose: 10 uM), for which the cell viability with MDA-MB-231 [1] was determined as 0.654 ± 0.038. Besides, the kynurenine production with MDA-MB-231 [2] stood at 0.389 ± 0.026.
The matching figures for `CC(=O)O[C@@H]1[C@H]2[C@@H](OC(=O)Cc3ccccc3)[C@@H](C)C[C@]2(OC(C)=O)C(=O)/C(C)=C/[C@@H]2[C@H](CC[C@]13CO3)C2(C)C` [Euphorbia Factor L1] (compound dose: 10 uM): 0.909 ± 0.045 and 1.11 ± 0.0098.

The record behind these values is the supplement of paper PMC13094657.
